Holding throughout (experiment): NCI-60 one-dose screen, 48 h (100 = growth as untreated, 0 = no growth, -100 = all killed)
What all share (conditions): 10 µM unless noted

In test [1] the test system is DU-145 prostate.
Test [2] deals with K-562 leukemia.
In test [3] the test system is MALME-3M melanoma.
The test system of test [4] is MDA-MB-231 breast.
Test [5] deals with RXF 393 renal.
The subject of test [6] is SF-268 CNS.
For test [7], the system named is SF-295 CNS.
The subject of test [8] is SF-539 CNS.
In test [9] the test system is UACC-257 melanoma.
For test [10], the system named is M14 melanoma.

Each structure is given as a SMILES string. About 83,000 compounds went through this panel and 20% of them were active in at least one assay; those are over-represented in the sample as a whole.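 For each line, cells grew in 96-well plates with the test compound present at a single concentration for 48 hours.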 A number with no mark means an inactive call. Active and inactive are the calls of the source. How the source made its calls: active means growth percent below 10; inactive means the rest.

As to `C#CC(F)(F)[C@]1(O)CC[C@H]2[C@@H]3CCC4=CC(=O)CCC4=C3[C@@H](c3ccc(C4CC4)cc3)C[C@@]21C`, the growth is 30.3% in test [1]; 14.3% in test [2]; -71.7% (active) in [3]; -10.3% (active) in test [4]; 31.1% in test [5]; -60.5% (active) in test [6]. Besides, the growth was -59.6% (active) in test [7], -84.3% (active) in test [8], 77.8% in [9] and 62.2% in [10].
Regarding `Nc1n[nH]c2ccc([C@@H]3Nc4ccc5[nH]ncc5c4[C@H]4C5C=CC(C5)[C@@H]34)cc12` (stereo not given in full), the growth in test [1] is 8.03% (active); in test [2] it was 8.61% (active); in test [3], 43.1%; in [4] it was 25.5%; in test [5] it was 17.8%; in test [6], 20.3%. The growth was 1.53% (active) in test [7], -31.4% (active) in [8], 68.6% in [9] and 4.56% (active) in test [10].
For the compound `COc1ccc(-n2nc(C)c3c(Nc4ccc(NC(=O)Nc5cc(C(F)(F)F)ccc5F)cc4)ncnc32)cc1`, the growth in test [1] was 63.6%; in [2] it was 6.88% (active); in test [3], 38.9%; in [4], -9.99% (active); in [5], -13.2% (active); in [6], 42.6%. Besides, the growth is -32.1% (active) in test [7], 16.8% in test [8], 45% in test [9] and -29.6% (active) in [10].
With `C=C1c2nc3ccccc3n2C=C(c2cccc(Cl)c2)N1Cc1ccc(OC)cc1`, the growth was 15.3% in test [1]; 0.532% (active) in test [2]; 76.8% in test [3]; 36.3% in test [4]; 4.81% (active) in [5]; 21.7% in test [6]. The growth in [7] was 2.35% (active); in test [8], -15% (active); in test [9], 34.4%; in [10], 22.3%.
For the compound `COc1cc2c(cc1-c1c(C)noc1C)ncc1nc(C3CCCCC3)n([C@H](C)COC(F)F)c12`, the growth in test [1] was 63.8%; in test [2], 24.6%; in test [3] it was 69.3%; in test [4], 41.9%; in [5] it was 52.6%; in test [6], 58.8%. In addition, the growth was 52.4% in test [7], 34.7% in test [8], 31.4% in [9] and 39.9% in test [10].
As for `C#Cc1cccc(NC(=O)c2ccccc2NC(=O)CCl)c1`, the growth in test [1] was 96.2% [8.25 µM]; in test [2], 68.2% [8.25 µM]; in test [3], 105% [8.25 µM]; in [4], 111% [8.25 µM]; in test [5] it was 96.7% [8.25 µM]; in test [6], 68% [8.25 µM]. Besides, the growth in test [7] was 103% [8.25 µM]; in [8] it was 93.4% [8.25 µM]; in test [9] it was 98.4% [8.25 µM]; in test [10], 83.3% [8.25 µM].
Regarding `O=C(/C=C/c1cccc([N+](=O)[O-])c1)c1ccc(O)c(CN2CCN(c3cc4c(cc3F)c(=O)c(C(=O)O)cn4C3CC3)CC2)c1`, the growth in [1] is 22%; in test [2] it was 6.49% (active); in test [3], 78.2%; in [4] it was 54.4%; in [5], -12.4% (active); in test [6], 43.2%. In addition, the growth is 50.1% in test [7], 12% in [8], 63.1% in test [9] and 9.3% (active) in test [10].
With `COc1cc2nc(N3CCCC3)nc(Nc3ccccc3)c2cc1OC`, the growth in test [1] is 9.82% (active); in test [2] it was -11.6% (active); in test [3], -85.9% (active); in test [4], -69.4% (active); in [5] it was -84.5% (active); in [6], -0.197% (active). The growth in [7] was -63.2% (active); in test [8], -87.4% (active); in test [9], -84.2% (active); in test [10], -70.7% (active).
Consider `CSc1nc(-c2cccc(NC(=O)CCl)c2)c(C#N)c(=O)n1C`, for which the growth in [1] was 77.3%; in [2] it was 11.4%; in test [3], -72.6% (active); in test [4], 65.9%; in [5], 63.9%; in test [6], 61.5%. Also, the growth in test [7] was 98.7%; in [8], 38.6%; in [9], 63.5%; in test [10] it was 56.8%.
`Cc1ccc(NS(=O)(=O)c2ccc(-c3cnc(C4CC4)o3)cc2)cc1C`: the growth in test [1] is 14.4%; in test [2], 9.36% (active); in test [3], 42.6%; in test [4], 40.1%; in test [5] it was -3.66% (active); in [6] it was 52%. Besides, the growth in test [7] was 10.3%; in test [8] it was -13.6% (active); in test [9], 49.8%; in [10], 25.6%.
In the case of `Nc1ccc(-c2cc3c(NCc4ccccc4)ncnc3s2)cc1`, the growth in test [1] is 55.8%; in [2], 61.8%; in test [3], 91.3%; in [4] it was 86%; in test [5], 74.2%; in test [6], 86.9%. Besides, the growth is 83.5% in test [7], 86% in test [8], 85.8% in [9] and 103% in [10].
For the compound `COc1cc(-c2nc3cc(Cl)c(Cl)cc3[nH]2)ccc1OCC(=O)N=Nc1c(O)[nH]c2ccccc12`, the growth in test [1] was -69.9% (active); in test [2], -32.4% (active); in test [3], -94% (active); in [4], -82.2% (active); in test [5], -75.9% (active); in test [6], -34.9% (active). The growth in test [7] was -87.5% (active); in [8] it was -87.3% (active); in test [9], -60.2% (active); in test [10], -76.1% (active).
Take `O=C1c2cc3c(cc2-c2c1c1cc(F)c(F)cc1c(=O)n2CCCn1ccnc1)OCO3`: the growth in [1] was 9.97% (active); in [2], 8.61% (active); in test [3] it was -4.79% (active); in test [4] it was 13.9%; in test [5], -22.4% (active); in test [6], 13.4%. Further, the growth is -12.4% (active) in [7], -19.7% (active) in test [8], -28.9% (active) in test [9] and 8.25% (active) in test [10].
